Data as given in PubChem BioAssay (NCI).
The panel holds about 83,000 compounds, 20% with a hit somewhere; the sample as a whole holds those more often.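 48-hour exposure, single concentration, 96-well plates; percent growth endpoint where 0 means no net growth. Active: below 10.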 Unmarked numbers belong to inactive results. Active and inactive are the calls of the source.

What was measured:
Test in all cases: NCI-60 one-dose screen, 48 h (100 = growth as untreated, 0 = no growth, -100 = all killed)
Conditions in all cases: 10 µM unless noted
[1] = system: NCI-H23 lung
[2] = system: NCI-H226 lung
[3] = system: NCI-H322M lung
[4] = system: HOP-62 NSCLC
[5] = system: NCI-H460 lung
[6] = system: NCI-H522 lung
[7] = system: A549/ATCC NSCLC
[8] = system: 786-0 renal
[9] = system: COLO 205 colon
[10] = system: DU-145 prostate
[11] = system: K-562 leukemia
[12] = system: MALME-3M melanoma
[13] = system: MDA-MB-231 breast
[14] = system: RXF 393 renal
[15] = system: SF-268 CNS
[16] = system: SF-295 CNS
[17] = system: SF-539 CNS
[18] = system: UACC-257 melanoma
[19] = system: M14 melanoma

SMILES | growth [1] | growth [2] | growth [3] | growth [4] | growth [5] | growth [6] | growth [7] | growth [8] | growth [9] | growth [10] | growth [11] | growth [12] | growth [13] | growth [14] | growth [15] | growth [16] | growth [17] | growth [18] | growth [19]
Cc1cc2nc3c4ccccc4n(CCCN(C)C)c3nc2cc1C | -53.4% (active) | 4.65% (active) | -22.6% (active) | -0.831% (active) | -25.7% (active) | -58.7% (active) | 6.71% (active) | 3.7% (active) | -86.3% (active) | 2.68% (active) | -4.14% (active) | -89.6% (active) | -23.4% (active) | -62.1% (active) | -38.6% (active) | -30.4% (active) | -69.4% (active) | -81.2% (active) | 
COc1c(F)ccc(C(=O)Nc2ccc3nc(NC(=O)C4CCCN(S(=O)(=O)c5cccc(C(F)(F)F)c5)C4)sc3c2)c1F (configuration not stated) | 96.9% | 93.6% | 98.9% | 99% | 79.4% | 85.2% | 79.4% | 60.9% | 84.6% | 91.1% | 62.3% | 94.7% | 85% | -9.56% (active) | 65% | 79.8% | 70.1% | 89.9% | 87.5%
COc1ccc(N2N=C(c3ccc4c(c3)OCO4)CC2c2cccc(NC(=O)CCCNS(=O)(=O)c3ccc(F)cc3)c2)cc1 (configuration not stated) | 73.7% | 67.2% | 76.1% | 82.4% | 50.6% | -7.84% (active) | 49.1% | 62.5% | 65.3% | 80.3% | 35.5% | 77.6% | 50.2% | 66.9% | 52.8% | 49.2% | 74.9% | 75.7% | 49.5%
COc1cc(C2CC(c3ccc(S(=O)(=O)NCCNc4nc(Nc5ccc(F)cc5)nc(N(C)C)n4)cc3)=Nc3c(N)nc(N)nc3N2)cc(OC)c1OC (configuration not stated) | 93.5% | 91.4% | 86.7% | 94.3% | 84.5% | 84.2% | 97.9% | 75.3% | 104% | 103% | 47.2% | 84.4% | 43.7% | 74% | 82.8% | 94% | 86% | 97.9% | 101%
COc1ccc2[nH]c(=O)c(CSc3nccc(-c4ccc(OC)c(OC)c4)n3)cc2c1 | 35.4% | -13.2% (active) | 40.6% | 0.29% (active) | 18.1% | -17.4% (active) | 18.3% | 30.4% | 36.5% | 37.4% | 11.4% | -2.09% (active) | 6.47% (active) | -13.7% (active) | 28% | -30.4% (active) | 24.7% | 38.9% | 47.8%
C=CC(=O)Nc1ccc(C)c(Oc2ccc(Cl)cc2)c1 | 55.9% | 41.7% | 48.4% | 63% | 20.5% | 3.62% (active) | 47.2% | 55.1% | 55.7% | 68.6% | 53.2% | 73.8% | 44.1% | 38.5% | 57.1% | 58% | 30.2% | 66.6% | 72.3%
COc1ccc(NC(=O)Cn2c3c(sc2=O)[C@H]2[C@@H](O)[C@@H](O)[C@H](O)[C@@H]2CS3)cc1 | 104% | 96.3% | 101% | 99.5% | 108% | 94.2% | 100% | 104% | 117% | 109% | 95.6% | 102% | 107% | 114% | 102% | 105% | 101% | 102% | 103%
CC12CC[C@@H]3[C@]4(C)COC(c5cn[nH]c5-c5ccc(Br)cc5)O[C@@H]4CC[C@@]3(C)[C@@H]1CC(C1=CCOC1=O)O2 (some centres not stated) | 57.3% | 59.7% | 66.1% | 79.5% | 35.4% | 37.4% | 35.5% | 62.3% | 39% | 69.5% | 19.4% | 70.2% | 66% | 37% | 50.1% | 48.7% | 69.9% | 55.2% | 38.8%
C=C1CCC2C3(C)COC(c4ccccc4)OC3CCC2(C)C1CC(Sc1ccccc1)C1=CCOC1=O (configuration not stated) | 44.2% | 10.6% | 80.5% | 88.6% | 84.6% | 3.01% (active) | 35.3% | 52.3% | 71.3% | 70.6% | 7.88% (active) | 92.8% | 62.5% | 72.7% | 83.3% | 62.7% | 17.7% | 63.8% | 53.7%
COc1ccc(-c2nc3cc(C)ccc3n2CC(=O)N=Nc2c(O)[nH]c3ccc(OC)cc23)cc1 | -65.1% (active) | -66.6% (active) | -4.47% (active) | -70.5% (active) | -48% (active) | -40.9% (active) | -49.7% (active) | -69.3% (active) | -68.2% (active) | 8.56% (active) | -28.5% (active) | -94.6% (active) | -76.3% (active) | -82.9% (active) | -8.44% (active) | -72.9% (active) | -99% (active) | -78% (active) | -83.2% (active)
COc1ccc2c(c1)c(-c1cc3nc(-c4cn(C)c5ncccc45)cc(N)n3n1)cn2C | 0.244% (active) | -16.6% (active) | -8.29% (active) | -25.8% (active) | -25.5% (active) | -78.4% (active) | -30.6% (active) | -92% (active) | -74.1% (active) | -27.2% (active) | -31.2% (active) | -95.3% (active) | -82.8% (active) | -77.3% (active) | 11.9% | -79.4% (active) | -95.8% (active) | -78.7% (active) | -84.3% (active)
CCCCSc1nc(Nc2ccc(S(N)(=O)=O)cc2)c(C#N)c(-c2ccc(Cl)cc2)n1 | 26.1% | 12.8% | 73.8% | 10.6% | 7.9% (active) | 63.8% | 1.68% (active) | 23% | 55.2% | 53% | 5.58% (active) | 22.9% | -36.1% (active) | 16.8% | 69.2% | 8.15% (active) | -25.2% (active) | 76% | 
COC(=O)C[C@](O)(CCCC(C)(C)O)C(=O)O[C@H]1C(OC)=C[C@@]23CCCN2CCc2cc4c(cc2[C@@H]13)OCO4 | -53.9% (active) | -21.4% (active) | -3.53% (active) | 14.3% | -3.74% (active) | -68.7% (active) | -18.5% (active) | -14.4% (active) | -42.3% (active) | -11.7% (active) | 4.68% (active) | -43.8% (active) | -20.4% (active) | -31.8% (active) | -6.53% (active) | -22.8% (active) | -50.8% (active) | -28.2% (active) | -71.4% (active)
O=C(Nc1ccccc1)N1CCN(c2cc(-c3cn(-c4ccccc4)nc3-c3cccc(O)c3)ccn2)CC1 | 71% | 75.4% | 104% | 80.8% | 70% | 74.1% | 53.9% | 94.6% | 45.1% | 95.3% | 29.5% | 84% | 82.4% | 90.8% | 114% | 54.8% | 89.5% | 97.4% | 69.4%
COc1c(F)ccc(C(=O)Nc2ccc3nc(NC(=O)C4CCCN(S(=O)(=O)c5ccc(Br)c(F)c5)C4)sc3c2)c1F (configuration not stated) | 87.3% | 80.8% | 94.5% | 105% | 84.1% | 81.9% | 73.7% | 52.7% | 81.8% | 102% | 62.5% | 95.6% | 83.5% | -1.15% (active) | 96.7% | 72.5% | 64.5% | 80.7% | 80.7%
C=C1CCC2C3(C)COC(c4ccc(F)cc4)OC3CCC2(C)C1C/C=C1/C(=O)OCC1O (configuration not stated) | -40.3% (active) | -8.14% (active) | 27% | -3.79% (active) | -39% (active) | -80.7% (active) | 9.65% (active) | -89.2% (active) | -50.6% (active) | -41.4% (active) | 11.9% | -71.9% (active) | -45.2% (active) | -69.7% (active) | 39.7% | -8.06% (active) | -85.5% (active) | -62.6% (active) | -68.1% (active)
